Where a name gives a salt, the structure may show the parent alone.
Test system: HL-1
Experiment: relative cell viability (CellTiter-Glo) vs DMSO control (% of DMSO control); higher = more viable cells
Method in brief: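 Viability of HL-1 mouse atrial cardiomyocytes was assessed by CellTiter-Glo luminescence and normalised to vehicle-treated control cells. Cells were plated in 384-well plates at 1000 cells per well with compounds at 40, 200, 1000 or 5000 nM in 0.01% DMSO, and one day later were placed at 1% O2 for 48 h, then reoxygenated for 24 h, or kept in normoxia for the same duration.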

[1] = oxygen condition: hypoxia 48 h (1% O2) + reoxygenation 24 h, 40 nM
[2] = oxygen condition: hypoxia 48 h (1% O2) + reoxygenation 24 h, 200 nM
[3] = oxygen condition: hypoxia 48 h (1% O2) + reoxygenation 24 h, 1000 nM
[4] = oxygen condition: hypoxia 48 h (1% O2) + reoxygenation 24 h, 5000 nM
[5] = oxygen condition: normoxia 72 h, 40 nM
[6] = oxygen condition: normoxia 72 h, 200 nM
[7] = oxygen condition: normoxia 72 h, 1000 nM
[8] = oxygen condition: normoxia 72 h, 5000 nM

| SMILES | relative cell viability [1] | relative cell viability [2] | relative cell viability [3] | relative cell viability [4] | relative cell viability [5] | relative cell viability [6] | relative cell viability [7] | relative cell viability [8] |
| --- | --- | --- | --- | --- | --- | --- | --- | --- |
| Cc1c(-c2ccccc2)oc2c(C(=O)OCCN3CCCCC3)cccc2c1=O [Flavoxate HCl] | 96.7 | 102 | 108 | 108 | 103 | 101 | 106 | 109 |
| CNC(=O)CN(CCN(CCN(CC(=O)[O-])CC(=O)NC)CC(=O)[O-])CC(=O)[O-].[Gd+3] [Gadodiamide] | 98 | 104 | 98.5 | 106 | 103 | 98.8 | 107 | 112 |
| Nc1nc2n[nH]nc2c(=O)[nH]1 [Azaguanine-8] | 92 | 105 | 102 | 111 | 103 | 102 | 98.7 | 104 |
| CN1C(CCl)Nc2cc(Cl)c(S(N)(=O)=O)cc2S1(=O)=O (stereo unspecified) [Methyclothiazide] | 106 | 98.5 | 105 | 110 | 108 | 106 | 109 | 115 |
| C#C[C@]1(OC(C)=O)CC[C@H]2[C@@H]3CCC4=C[C@@H](OC(C)=O)CC[C@@H]4[C@H]3CC[C@@]21C [Ethynodiol diacetate] | 97.7 | 103 | 113 | 111 | 104 | 110 | 104 | 116 |
| COc1ccc(CNc2nc(N3CCC[C@H]3CO)ncc2C(=O)NCc2ncccn2)cc1Cl [Avanafil] | 91.6 | 99.7 | 97.5 | 103 | 101 | 102 | 97.1 | 107 |
| CN(C)CC/C=C1/c2ccccc2COc2ccc(CC(=O)O)cc21 [Olopatadine hydrochloride] | 93 | 92.6 | 92.2 | 99.1 | 89.6 | 91.6 | 97.1 | 102 |
| Cc1cccc(C)c1NC(=O)C1CCCCN1C (stereo unspecified) [Mepivacaine HCl] | 102 | 99.8 | 121 | 105 | 102 | 110 | 111 | 111 |
| CC(C)NCC(O)COc1ccc(CCOCC2CC2)cc1 (stereo unspecified) [Betaxolol hydrochloride] | 107 | 104 | 106 | 79.8 | 105 | 106 | 86.5 | 69.3 |
| COc1ccc(CC2c3cc(OC)c(OC)cc3CC[N+]2(C)CCC(=O)OCCCCCOC(=O)CC[N+]2(C)CCc3cc(OC)c(OC)cc3C2Cc2ccc(OC)c(OC)c2)cc1OC (stereo unspecified) [Atracurium besylate] | 104 | 96.7 | 91.2 | 23.1 | 101 | 93.3 | 95.7 | 18.9 |
| COc1cccc2c1C(=O)c1c(O)c3c(c(O)c1C2=O)C[C@@](O)(C(=O)CO)C[C@@H]3O[C@H]1C[C@H](N)[C@@H](O)[C@H](C)O1 [Epirubicin Hydrochloride] | 96.8 | 102 | 107 | 91.5 | 93.5 | 97.6 | 91.7 | 96.4 |
| NS(=O)(=O)c1cc2c(cc1Cl)N=CNS2(=O)=O [Chlorothiazide] | 117 | 112 | 113 | 111 | 109 | 104 | 103 | 110 |
| Cc1cc(C#N)cc(C)c1Oc1nc(Nc2ccc(C#N)cc2)nc(N)c1Br [Etravirine] | 106 | 103 | 109 | 111 | 108 | 111 | 115 | 110 |
| CCCc1nc2c(C)cc(-c3nc4ccccc4n3C)cc2n1Cc1ccc(-c2ccccc2C(=O)O)cc1 [Telmisartan] | 107 | 102 | 105 | 101 | 105 | 104 | 107 | 109 |
| Nc1cccc2c1C(=O)N(C1CCC(=O)NC1=O)C2=O (stereo unspecified) [Pomalidomide] | 100 | 97.5 | 103 | 112 | 96.9 | 104 | 103 | 113 |
| Cc1ncc(CO)c(CO)c1O [Pyridoxine hydrochloride] | 102 | 101 | 103 | 109 | 99.7 | 100 | 103 | 114 |
| CC1(C)Cc2c(-c3ccccc3)c(-c3ccc(Cl)cc3)c(CC(=O)O)n2C1 [Licofelone] | 97.3 | 94.8 | 97.1 | 105 | 92.9 | 96.5 | 93.5 | 108 |
| CC(C)(Sc1cc(C(C)(C)C)c(O)c(C(C)(C)C)c1)Sc1cc(C(C)(C)C)c(O)c(C(C)(C)C)c1 [Probucol] | 108 | 105 | 104 | 110 | 106 | 103 | 105 | 112 |
| Cc1ccc(C(=O)c2cc(O)c(O)c([N+](=O)[O-])c2)cc1 [Tolcapone] | 101 | 100 | 103 | 116 | 98.4 | 102 | 103 | 113 |
| N#Cc1ccc(C(c2ccc(C#N)cc2)n2cncn2)cc1 [Letrozole] | 103 | 105 | 109 | 104 | 107 | 110 | 105 | 110 |
| C=CCNC(N)=S [Allylthiourea] | 118 | 102 | 115 | 122 | 106 | 100 | 109 | 124 |

| SMILES | relative cell viability [1] | relative cell viability [2] | relative cell viability [3] | relative cell viability [4] | relative cell viability [5] | relative cell viability [6] | relative cell viability [7] | relative cell viability [8] |
| --- | --- | --- | --- | --- | --- | --- | --- | --- |
| CC(=O)OCC(=O)NCCCOc1cccc(CN2CCCCC2)c1 [Roxatidine acetate HCl] | 105 | 104 | 99.8 | 114 | 110 | 102 | 107 | 108 |
| CCOC(=O)[C@H](CCc1ccccc1)N[C@@H](C)C(=O)N1CCC[C@H]1C(=O)O [Enalapril maleate] | 101 | 101 | 103 | 105 | 98.5 | 103 | 99.2 | 99 |
| CCCN(CCC)CCc1cccc2c1CC(=O)N2 [Ropinirole HCl] | 109 | 117 | 106 | 114 | 107 | 104 | 107 | 110 |
| O=P(O)(O)C(O)(Cn1ccnc1)P(=O)(O)O [Zoledronic Acid] | 104 | 100 | 100 | 111 | 104 | 107 | 102 | 109 |
| O=C(O)Cc1ccccc1Nc1c(Cl)cccc1Cl [Diclofenac] | 97.6 | 112 | 103 | 109 | 100 | 105 | 105 | 109 |
| COc1cccc2c1C(=O)c1c(O)c3c(c(O)c1C2=O)C[C@@](O)(C(=O)CO)C[C@@H]3O[C@H]1C[C@H](N)[C@H](O)[C@H](C)O1 [Doxorubicin] | 63.3 | 44 | 57.3 | 16.7 | 63 | 55.4 | 52.4 | 13.7 |
| C[C@H]1c2cccc(O)c2C(=O)C2=C(O)[C@]3(O)C(=O)C(C(N)=O)=C(O)[C@@H](N(C)C)[C@@H]3[C@@H](O)[C@@H]21 [Doxycycline HCl] | 102 | 104 | 105 | 107 | 105 | 106 | 95.6 | 92.9 |
| O=S(=O)(O)c1cc(O)ccc1O [Ethamsylate] | 105 | 101 | 105 | 109 | 96.6 | 101 | 96.8 | 107 |
| NCCCC[C@H](N[C@@H](CCc1ccccc1)C(=O)O)C(=O)N1CCC[C@H]1C(=O)O [Lisinopril] | 111 | 94.9 | 100 | 107 | 101 | 94.7 | 107 | 108 |
| CC(Oc1c(Cl)cccc1Cl)C1=NCCN1 (stereo unspecified) [Lofexidine  HCl] | 99.4 | 101 | 99.6 | 118 | 98.3 | 103 | 89.6 | 108 |
| Nc1ccc(C(=O)O)c(O)c1 [Aminosalicylate sodium] | 95.2 | 102 | 102 | 108 | 105 | 105 | 114 | 108 |
| CCCCN1CCCCC1C(=O)Nc1c(C)cccc1C (stereo unspecified) [Bupivacaine hydrochloride] | 107 | 105 | 102 | 104 | 105 | 105 | 106 | 102 |
| COc1cc2nc(N3CCN(C(=O)c4ccco4)CC3)nc(N)c2cc1OC [Prazosin HCl] | 102 | 101 | 109 | 109 | 101 | 100 | 106 | 109 |
| CN(C)CCc1c[nH]c2ccc(Cn3cncn3)cc12 [Rizatriptan Benzoate] | 103 | 108 | 110 | 107 | 109 | 104 | 110 | 113 |
| N#C[C@@H]1CCCN1C(=O)CNC12CC3CC(CC(O)(C3)C1)C2 [Vildagliptin] | 63.4 | 104 | 114 | 117 | 103 | 95.7 | 99 | 119 |
| OC1(c2ccc(Cl)c(C(F)(F)F)c2)CCN(CCCC(c2ccc(F)cc2)c2ccc(F)cc2)CC1 [Penfluridol] | 96.8 | 107 | 96.7 | 116 | 97.8 | 100 | 104 | 120 |
| CCCCCOC(=O)Nc1nc(=O)n([C@@H]2O[C@H](C)[C@@H](O)[C@H]2O)cc1F [Capecitabine] | 104 | 94.1 | 106 | 119 | 105 | 113 | 119 | 129 |
| CC[C@]1(O)C[C@H]2CN(CCc3c([nH]c4ccccc34)[C@@](C(=O)OC)(c3cc4c(cc3OC)N(C=O)[C@H]3[C@@](O)(C(=O)OC)[C@H](OC(C)=O)[C@]5(CC)C=CCN6CC[C@]43[C@@H]65)C2)C1 [Vincristine] | 38.3 | 40.4 | 44.4 | 42 | 32.5 | 29.1 | 32.3 | 41.1 |
| CCCc1cc(=O)[nH]c(=S)[nH]1 [Propylthiouracil] | 106 | 105 | 107 | 120 | 99.3 | 108 | 107 | 110 |
| CC/C(=C(/CC)c1ccc(O)cc1)c1ccc(O)cc1 [Diethylstilbestrol] | 105 | 106 | 107 | 109 | 108 | 96.7 | 108 | 112 |
| CC(=O)[C@H]1CC[C@H]2[C@@H]3CCC4=CC(=O)CC[C@]4(C)[C@H]3CC[C@]12C [Progesterone] | 109 | 105 | 103 | 116 | 111 | 111 | 111 | 116 |
